We go through 40 compounds from PubChem BioAssay (NCATS).

Results filed as inconclusive are left out. Entries that show only a call come without a potency. Activity calls are given as the source filed them. Calls follow the shape of the dose curve; as a rule, active = well fitted cell-killing curve with a large enough effect; inconclusive = small, poorly fitted or top-dose-only effect; inactive = flat fitted curve, though single readings scatter.

The test in a line: qHTS of pediatric cancer cell lines to identify multiple opportunities for drug repurposing: Primary screen for Rh18 cells (AID 1347102). Also: nearly all actives have a fitted effect of over 65% in size. The following applies: Rh18 rhabdomyosarcoma viability, CellTiter-Glo luminescence, 48 h; series mostly up to 46 µM. From the text:
Drug repurposing or repositioning has been offered as a strategy for drug development in oncology programs. This approach has special potential for childhood cancers and other rare or orphan diseases, where the expected return on new drug development has been a disincentive to pharmaceuticals.
In this project we exploit the poly-pharmacology of drugs to discover new indications via phenotypic screening of a panel of 19 well-characterized cell lines derived from solid tumors seen in children and adolescents. The goal is to identify approved drugs with previously unrecognized anticancer properties that has the potential to reveal new mechanisms and biological processes involved in carcinogenesis or drug resistance. We employed a titration-based paradigm (quantitative high-throughput screening or qHTS), where all compounds were tested at multiple concentrations for their effect on cell viability. Concentration-response curves (CRCs) were derived directly from the primary screen, and both potency and efficacy values were used to identify compounds with robust bioactivity profiles. We screened the NIH Chemical Genomics Center (NCGC) Pharmaceutical Collection (NPC) and Mechanism Interrogation Plate (MIPE) small molecule collections of approved and investigational compounds against these cell lines; and measured metabolically active cells after 48 hours of compound treatment as a proxy for cell viability.
Assay Submitter: Nathalia J. Martinez, National Center for Advancing Translational Sciences, National Institutes of Health, Rockville, MD, USA; email: natalia.martinez@nih.gov
[1] Shen, M et al. Quantitative high-throughput phenotypic screening of pediatric cancer cell lines identifies multiple opportunities for drug repurposing. Oncotarget 2017 Dec 19;9(4):4758-4772. PMID 29435139.
The cells were obtained from University of North Carolina (UNC), Pediatric Preclinical Testing Program (PPT), and Coriell Institute (CI).
qHTS cell viability assay:
Cells were assayed in growth media at a density of 500-1,000 cells/well. Five microliters of cells were dispensed into 1,536-well, white, solid-bottom, TC-treated plates (Greiner Bio One) using a multidrop dispenser and incubated at 37 degrees C, 5% CO2, under a humidified atmosphere for 5 hours. Twenty-three nanoliters of compounds and controls (neutral control DMSO or positive control bortezomib at final concentration of 2.3 µM) were subsequently transferred by Kalypsys pintool. For primary screens, the MIPE collection was tested at 11-point dilutions (final concentrations range from 0.78 nM to 46 µM) and the NPC collection at 8-point dilutions (final concentrations range from 0.59 nM to 46 µM). Compounds tested in follow-up screens were assayed at 11-point dilutions. Cells were incubated for 48 hours, followed by addition of 3 µL of CellTiter-Glo (Promega). After a 15 min incubation at room temperature, samples were analyzed for luminescence intensity using a ViewLux High-throughput CCD imager equipped with clear filters.
On the technique in general: Quantitative high-throughput screening tests each substance at several concentrations.
In the case of `Nc1nc2ccccc2n1Cc1ccc(F)cc1`, the Potency result was “inactive”. As for `OCc1c[nH]c2ccccc12`, the Potency entry was “inactive”. On the same count and under the same terms, the result for `O=C(O)c1[nH]n(-c2ccc(S(=O)(=O)O)cc2)c(=O)c1N=Nc1ccc(S(=O)(=O)O)cc1` reads “inactive”; that for `O=C(O)CNC(=O)CNC(=O)CNC(=O)CSC(=O)c1ccccc1`, “inactive”; that for `C=CC[N+]1([C@H]2C[C@H]3[C@@H]4CC[C@H]5C[C@H](OC(C)=O)[C@@H](N6CCCCC6)C[C@]5(C)[C@H]4CC[C@]3(C)[C@H]2OC(=O)CC)CCCCC1`, “inactive”. On to `O=C(OCC(COC(=O)c1cccnc1)(COC(=O)c1cccnc1)COC(=O)c1cccnc1)c1cccnc1`, for which the Potency entry is “inactive”. Regarding `CCOC(=O)[C@H](CCc1ccccc1)N[C@@H](C)C(=O)N(CC(=O)O)C1Cc2ccccc2C1`, the Potency entry was “inactive”.

As for `CCCCN(CCN(CCCC)C(=O)N1CCOCC1)C(=O)N1CCOCC1`, the Potency result is “inactive”.

Regarding `O=P(O)(O)OCC(O)CO` (stereo not given), the Potency entry is “inactive”.

For the compound `Cc1sccc1Br`, the Potency result is “inactive”. In the case of `CC(C)C(=O)Nc1cccc(C2CN3CCSC3=N2)c1` (stereo not given), the Potency entry was “inactive”. Still for that read-out and setting: the result for `O=C1NC(c2ccccc2)(c2ccccc2)C(=O)N1COP(=O)(O)O` reads “inactive”. In the case of `CCC[C@H](N[C@@H](C)C(=O)N1[C@H](C(=O)O)C[C@@H]2CCCC[C@@H]21)C(=O)OCC`, the Potency result was “inactive”. `CCCOc1ccc2c(c1)CC[C@@H]1[C@@H]2CC[C@]2(C)C(OC)CC[C@@H]12` (stereo not given in full): the Potency result is “inactive”. On the same count and under the same terms, the result for `N#CSCC(=O)O` reads “inactive”; that for `O=C(O)c1cn(C2CC2)c2cc(Cl)c(F)cc2c1=O`, “inactive”; that for `C/C=C(/C(=C/C)c1ccc(OC(C)=O)cc1)c1ccc(OC(C)=O)cc1`, “inactive”. For the compound `CC(C)OP(=O)(CP(=O)(OC(C)C)OC(C)C)OC(C)C`, the Potency entry is “inactive”.

On to `Oc1ccccc1`, for which the Potency result was “inactive”. Take `O=C(O)Cn1c(=O)n(Cc2ccc(Br)cc2F)c(=O)c2ccc(Cl)cc21`: the Potency result was “inactive”. `OCc1cccnc1`: the Potency entry was “inactive”. The same measure, in the same setting: with `COc1ccc2nc(SCc3ncc(C)c(OC)c3C)[nH]c2c1` the entry was “inactive”; with `COc1ccc(OC(=O)N(CC(=O)O)Cc2ccc(OCCc3nc(-c4ccccc4)oc3C)cc2)cc1`, “inactive”; with `O=C1Nc2ccccc2C1(c1ccc(O)cc1)c1ccc(O)cc1`, “inactive”. Same read-out and setting: with `O=C(OCC(O)CO)c1ccccc1Nc1ccnc2c(C(F)(F)F)cccc12` (stereo not given) the entry was “inactive”. With `O=C(O)Cc1ccc(OCCNC[C@H](O)c2ccccc2)cc1`, the Potency result is “inactive”. The same measure, in the same setting: with `CN1N=C(C(N)=O)CCC1=O` the entry was “inactive”; with `O=C(CS(=O)Cc1ccco1)NC/C=C\COc1cc(CN2CCCCC2)ccn1` (stereo not given), “inactive”; with `C/C(=N\O)[C@@H](C)NCC(C)(C)CN[C@H](C)/C(C)=N/O`, “inactive”. `CC1CN(c2cc3c(cc2F)c(=O)c(C(=O)O)cn3-c2ccc(F)cc2F)CCN1` (stereo not given): the activity change, negative = cytotoxic is -0.484% [at 4.84 µM] (inactive).

`CCCCCCn1c(=O)c2c(ncn2C)n(C)c1=O`: the Potency entry is “inactive”. Same read-out and setting: with `CC(=O)Nc1ccc(S(=O)(=O)Nc2cc(C)on2)cc1` the entry was “inactive”; with `CNC[C@H](O)[C@@H](O)[C@H](O)[C@H](O)CO`, “inactive”. Regarding `CCC(C(=O)NC(=O)NC(C)=O)c1ccccc1` (stereo not given), the Potency result is “inactive”. Take `CN(C)C(=O)CNC(=O)Cc1ccccc1`: the Potency result was “inactive”. As for `OC1(c2ccccc2)CCNCC1`, the Potency result is “inactive”.

Turning to `CCOc1c(N2CCOCC2)cnn(C)c1=O`, the Potency result is “inactive”.

`C=CCOc1cc(Cl)ccc1C(=O)NCCN(CC)CC`: the Potency result is “inactive”. As to `Cc1cc(C(C)(C)C)c(O)c(C(C)(C)C)c1`, the Potency result was “inactive”. Regarding `Cc1ccc(/C=N/n2c(-c3ccccc3)csc2=S)cc1`, the Potency result is “inactive”.
